In PubChem BioAssay (NCATS):
Records with an inconclusive call do not appear. The source made the active and inactive calls. Calls follow the shape of the dose curve; as a rule, active = well fitted curve in the direction sought with a large enough effect; inconclusive = small, poorly fitted or top-dose-only effect, or another doubt; inactive = no such curve, though single readings can be large; an effect the other way counts as inactive or inconclusive. Positions of bridges follow the written chain, without caps; N, C: chain ends. Non-standard residues stand in square brackets, D forms with d. Residues, ends and D or L forms follow the SMILES beside them. ξ: configuration not given here. *: point of attachment. Octanoyl(6-Me) = CCC(C)CCCCC(=O)*; ξThr(3R) = C[C@@H](O)C(N)C(=O)O; dDab = NCC[C@@H](N)C(=O)O; Dab = NCC[C@H](N)C(=O)O

Columns and labels:
[1] = test system: MKL-1; experiment: qHTS assay to identify novel small-molecules to repurpose for Merkel cell carcinoma treatment (AID 1296009); details: MCC and control cell lines, CellTiter-Glo viability, 72 h; series mostly up to 46 µM; also: nearly all actives have a fitted effect of over 60% in size
Outline: (§1)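 CellTiter-Glo luminescence after 72 hr compound exposure at 37 degree celsius gave cell viability. Libraries NPC and MIPE were run as 8- and 11-point dose responses; RLUs normalized to DMSO (negative) and no-cell (cytotoxicity) controls.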

[2] = test system: MKL-2; experiment: as above; details: MCC and control cell lines, CellTiter-Glo viability, 72 h; series mostly up to 46 µM
Outline: as §1

[3] = test system: NIH3T3; experiment: as above; details: MCC and control cell lines, CellTiter-Glo viability, 72 h; at 44.8 µM (top of the series) unless noted
Outline: as §1

[4] = test system: UISO; experiment: as above; details: MCC and control cell lines, CellTiter-Glo viability, 72 h; series mostly up to 46 µM
Outline: as §1

[5] = test system: WaGa; experiment: as above; details: MCC and control cell lines, CellTiter-Glo viability, 72 h; series mostly up to 46 µM
Outline: as §1

[6] = test system: C33A; experiment: Primary qHTS to identify gynecologic anti-cancer compounds using libraries of approved drugs and bioactive compounds (AID 1345084); details: Gynecologic cancer cell panel viability, ATPlite luminescence, 48 h; series mostly up to 57.5 µM; also: nearly all actives have a fitted effect of over 55% in size
Outline: (§2)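 Cells, 1,000 per well, plated 16 h, then exposed 48 h at 37 C to compounds. Viability by ATPlite luminescence after 15 min at room temperature.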

[7] = test system: CASKI; experiment: as above; details: Gynecologic cancer cell panel viability, ATPlite luminescence, 48 h; series mostly up to 57.5 µM
Outline: as §2

[8] = test system: Es-2; experiment: as above; details: Gynecologic cancer cell panel viability, ATPlite luminescence, 48 h; series mostly up to 57.5 µM
Outline: as §2

[9] = test system: HeLa; experiment: as above; details: Gynecologic cancer cell panel viability, ATPlite luminescence, 48 h; series mostly up to 57.5 µM
Outline: as §2

[10] = test system: Hek293T; experiment: as above; details: Gynecologic cancer cell panel viability, ATPlite luminescence, 48 h, control line for the selectivity index; series mostly up to 57.5 µM
Outline: as §2

[11] = test system: JEG-3; experiment: as above; details: Gynecologic cancer cell panel viability, ATPlite luminescence, 48 h; series mostly up to 57.5 µM
Outline: as §2

[12] = test system: OV90; experiment: as above; details: Gynecologic cancer cell panel viability, ATPlite luminescence, 48 h; series mostly up to 57.5 µM
Outline: as §2

[13] = test system: PA-1; experiment: as above; details: Gynecologic cancer cell panel viability, ATPlite luminescence, 48 h; series mostly up to 57.5 µM
Outline: as §2

[14] = test system: SKOV3; experiment: as above; details: Gynecologic cancer cell panel viability, ATPlite luminescence, 48 h; series mostly up to 57.5 µM
Outline: as §2

[15] = test system: Tov-21-G; experiment: as above; details: Gynecologic cancer cell panel viability, ATPlite luminescence, 48 h; series mostly up to 57.5 µM
Outline: as §2

[16] = test system: Tov112D; experiment: as above; details: Gynecologic cancer cell panel viability, ATPlite luminescence, 48 h; series mostly up to 57.5 µM
Outline: as §2

Measured: Potency

CC(C)Oc1ccc(C(=O)N[C@H](CNC(=O)CN(C)C)Cc2ccc(-c3cn4cccc([C@H](C)O)c4n3)cc2)cc1Cl
inactive: [1] | [2]

C=C(C)[C@@H]1CC[C@]2(C)CC[C@]3(C)[C@H](CC[C@@H]4[C@@]5(C)CC[C@H](O)C(C)(C)[C@H]5CC[C@]43C)[C@@H]12
inactive: [1] | [2] | [3] | [4] | [5]

O=c1c(O)c(-c2ccc(O)c(O)c2)oc2cc(O)ccc12
inactive: [1] | [2]

C[C@@H]1[C@H](C)CC[C@]2(C(=O)O)CC[C@]3(C)C(=CC[C@@H]4[C@@]5(C)C[C@@H](O)[C@H](O)[C@@](C)(CO)[C@H]5CC[C@]43C)[C@@H]12
inactive: [1] | [2] | [3] | [4] | [5]

CCC(C)CCCCC(=O)N[C@@H](CCN)C(=O)NC(C(=O)N[C@H](CCN)C(=O)N[C@@H]1CCNC(=O)C([C@@H](C)O)NC(=O)[C@@H](CCN)NC(=O)[C@@H](CCN)NC(=O)[C@@H](CC(C)C)NC(=O)[C@H](Cc2ccccc2)NC(=O)[C@H](CCN)NC1=O)[C@@H](C)O (stereo partly drawn) ({Octanoyl(6-Me)}-[Dab][ξThr(3R)][dDab][dDab][Dab]F[dL][dDab][dDab][ξThr(3R)]; lactam 4-C)
inactive: [1] | [2] | [3] | [4] | [5]

O=C(NNC(=O)c1ccc(CNS(=O)(=O)c2ccc(F)c(Cl)c2)cc1)c1ccccc1
inactive: [1] | [2] | [3] | [4] | [5]

C[C@H](CCC(=O)O)[C@H]1CCC2C3C[C@H](O)[C@@H]4C[C@H](O)CC[C@]4(C)C3CC[C@@]21C (stereo not given in full)
inactive: [1] | [2] | [3] | [4] | [5]

C[C@]12CCC(=O)C=C1[C@@H]1CC1[C@H]1[C@H]3[C@@H]4C[C@H]4[C@@]4(CCC(=O)O4)[C@@]3(C)CC[C@H]12 (stereo not given in full)
inactive: [1] | [2] | [3] | [4] | [5]

C[C@@]12C[C@@]3(O)O[C@@H](O1)[C@]1(COC(=O)c4ccccc4)[C@@H]3C[C@@]12O[C@@H]1O[C@H](CO)[C@@H](O)[C@H](O)[C@@H]1O
inactive: [1] | [2] | [3] | [4] | [5]

C[C@]12C=CC(=O)N[C@@H]1CC[C@H]1[C@H]3CC[C@@H](C(=O)Nc4cc(C(F)(F)F)ccc4C(F)(F)F)[C@@]3(C)CC[C@@H]12
inactive: [1] | [2] | [3] | [4] | [5]

C[C@H]1COc2c(N3CCN(C)CC3)c(F)cc3c(=O)c(C(=O)O)cn1c23
inactive: [1] | [2] | [3] | [4] | [5]

C[C@H](CCC(=O)O)[C@H]1CC[C@H]2[C@@H]3[C@H](O)C[C@@H]4C[C@H](O)CC[C@]4(C)[C@@H]3CC[C@]12C
inactive: [1] | [2] | [3] | [4] | [5]

O=c1[nH]c(=O)n([C@H]2C[C@@H](O)[C@@H](CO)O2)cc1C=CBr
inactive: [1] | [2] | [3] | [4] | [5]

CC(=O)C1=C(O)C=C2Oc3c(C(C)=O)c(O)c(C)c(O)c3C2(C)C1=O (stereo not given)
inactive: [1] | [2] | [3] | [4] | [5]

CCCCCCCCCCCCc1ccc(S(=O)(=O)Nc2nncs2)cc1
inactive: [1] | [2] | [3] | [4] | [5]

COC(=O)[C@@H]1CC2=CC(=O)CC[C@]2(C)[C@@]23O[C@@H]2C[C@@]2(C)[C@H](CC[C@@]24CCC(=O)O4)[C@@H]13
inactive: [1] | [2] | [3] | [4] | [5]

O=C(Nc1ccc(Oc2ccnc3[nH]ccc23)c(F)c1)c1cccn(-c2ccc(F)cc2)c1=O
inactive: all assays above

NC(=O)c1cccc(-c2cccc(OC(=O)NC3CCCCC3)c2)c1
inactive: [1] | [2] | [3] | [4] | [5]

Nc1nc(=O)n([C@H]2CSC(CO)O2)cc1F (stereo not given in full)
inactive: [1] | [2] | [3] | [4] | [5]

C=CC1=C(C(=O)O)N2C(=O)[C@@H](NC(=O)C(=NO)c3csc(N)n3)[C@H]2SC1
inactive: [1] | [2] | [3] | [4] | [5]

COc1ccc(CCC(=O)c2c(O)cc(O[C@@H]3O[C@H](CO)[C@@H](O)[C@H](O)[C@@H]3O[C@@H]3O[C@@H](C)[C@H](O)[C@@H](O)[C@@H]3O)cc2O)cc1O
inactive: [1] | [2] | [3] | [4] | [5]

O=C(C=CC=Cc1ccc2c(c1)OCO2)N1CCCCC1
inactive: [1] | [2] | [3] | [4] | [5]

OC[C@H]1OC(O)C[C@@H](O)[C@H]1O (stereo not given in full)
inactive: [1] | [2] | [3] | [4] | [5]
